From PubChem BioAssay AID1851 (National Center for Advancing Translational Sciences (NCATS), 2009)
“And” between values parts separate entries of the source, which are not always exact repeats. Identical values can stand only once. Among all 16,000 compounds or so, about 2,600 (16%) were called active. About 20% were inconclusive and are not listed. Calls follow the shape of the dose curve; as a rule, active = well fitted curve in the direction sought with a large enough effect; inconclusive = small, poorly fitted or top-dose-only effect, or effect the other way; inactive = no such curve, though single readings can be large or run the other way. Not all results are given here. Some compounds were tested as several samples or in several runs, with calls that do not always agree.

target: Cytochrome P450 2D6 (Homo sapiens) (UniProt P10635); experiment: Cytochrome panel assay with activity outcomes; conditions: recombinant CYP, pro-luciferin dealkylation, luminescence, p450-cyp2d6; series mostly up to 57.1 µM; activity, negative = inhibition: at the top concentration
% is scaled to controls: 0 for no effect and ±100 for the full control effect.

Sequence of Cytochrome P450 2D6 (Homo sapiens) (P10635 whole entry, looked up): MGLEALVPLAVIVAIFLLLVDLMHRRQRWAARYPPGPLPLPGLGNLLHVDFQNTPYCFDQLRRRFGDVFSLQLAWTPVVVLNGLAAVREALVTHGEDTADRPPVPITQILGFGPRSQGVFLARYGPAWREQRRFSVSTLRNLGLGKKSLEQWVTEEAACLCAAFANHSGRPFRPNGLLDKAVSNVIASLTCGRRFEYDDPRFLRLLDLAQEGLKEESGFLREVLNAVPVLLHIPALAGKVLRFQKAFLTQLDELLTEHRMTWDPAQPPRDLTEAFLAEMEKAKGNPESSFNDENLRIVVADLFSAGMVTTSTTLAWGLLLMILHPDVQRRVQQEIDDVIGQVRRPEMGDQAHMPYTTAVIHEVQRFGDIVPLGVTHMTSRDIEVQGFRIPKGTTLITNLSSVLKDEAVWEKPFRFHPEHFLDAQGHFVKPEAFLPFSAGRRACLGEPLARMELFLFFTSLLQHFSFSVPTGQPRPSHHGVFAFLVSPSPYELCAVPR

| SMILES | activity, negative = inhibition | AC50 |
| --- | --- | --- |
| Cc1ccc(Cn2nc(C)c(NC(=O)c3cc(-c4ccco4)on3)c2C)cc1 | -3.05% (inactive) | – |
| O=C(O)C=Cc1ccc(Cn2ccnc2)cc1 | – | 0.0794 µM (active) |
| N#Cc1ccc(-c2ccc(F)cc2)nc1Sc1ccccc1 | -6.07% (inactive) | – |
| Cc1ccc(S(=O)(=O)CCc2nnc(NC(=O)COc3cccc(C)c3)s2)cc1 | 4.01% (inactive) | – |
| CN1CCN(c2ncc3nc(-c4cn(C)c5ccccc45)c(=O)n(CCc4ccccc4)c3n2)CC1 | -18.8% (inactive) | – |
| Cc1c(NC(=O)C(C)N2C(=O)c3ccccc3C2=O)c(=O)n(-c2ccccc2)n1C (stereo not given) | -3.01% (inactive) | – |
| CCCCn1cnc2c(cnn2-c2ccc(F)cc2)c1=O | -12.2% (inactive) | – |
| COC(=O)CCC(=O)Nc1cccc2ccccc12 | 3.01% (inactive) | – |
| CC(C)=CCC/C(C)=C/CO/N=C1/C[C@@H](O)[C@@H](O)[C@@H]2[C@@H]3C(=O)N(C4CCCCC4)C(=O)[C@H]3CC[C@@H]12 | 2.55% [at 11.4 µM] (inactive) | – |
| CC1CCCN(C(=O)c2sc3cc([N+](=O)[O-])ccc3c2Cl)C1 (stereo not given) | – | 10 µM (active) |
| CC(=O)Nc1ccc2c(c1)C(=Nc1ccc(C(=O)O)cc1)c1ccccc1-2 | 13% [at 11.4 µM] (inactive) | – |
| C=CC(=O)NC(C)(C)Cc1ccccc1 | -1.92% (inactive) | – |
| Cn1cccc1C(=O)N1CCC2(CCN(Cc3ccncc3)CC2)CC1 | -13.4% (inactive) | – |
| COc1ccc(C2CC(=O)c3cnc(Nc4cc(C)cc(C)c4)nc3C2)cc1 (stereo not given) | -11.6% (inactive) | – |
| O=C(Nc1cccc([N+](=O)[O-])c1)c1ccc(CSc2ccccc2)cc1 | -4.86% (inactive) | – |
| COc1ccc(CNC(=O)c2csc(Cc3ccc(Cl)cc3)n2)cc1 | – | 14.1 µM (active) |
| COC(=O)N1CCC2(CC1)CCN(C(c1ccccc1)c1ccccc1)CC2 | – | 7.94 µM (active) |
| Oc1ccc(Cn2c(-c3ccc(O)cc3)nc3ccccc32)cc1 | 1.43% [at 11.4 µM] (inactive) | – |
| CN(C)Cc1ccccc1-c1cc(N(C)C)ncn1 | – | 1.26 µM (active) |
| CC[C@]1(O)C[C@@H]2CN(CCc3c([nH]c4ccccc34)[C@](C(=O)OC)(c3cc4c(cc3OC)N(C)[C@H]3[C@](O)(C(=O)OC)[C@@H](C(=O)OC)[C@@]5(CC)C=CCN6CC[C@@]43[C@@H]65)C2)C1 | 6.57% (inactive) | – |
| O=C(COc1ccc(-c2ccccc2)cc1)N/N=C/c1ccccc1Br | -26.4% (inactive) | – |
| O=C(CSc1c[nH]c2ccccc12)N1CCOCC1 | -28.8% (inactive) | – |
| CC(C)Oc1ccc2ccccc2c1C=O | -4.59% (inactive) | – |
| Cc1nc(S(=O)(=O)N2CCOCC2)c(C#N)c(C)c1Cl | 11.6% (inactive) | – |

| SMILES | activity, negative = inhibition | AC50 |
| --- | --- | --- |
| CNc1nc(-c2ccc(N(C)C)cc2)nc2ccccc12 | – | 12.6 µM (active) |
| Cn1c(=O)n2n(c1=O)[C@H]1[C@H](O)[C@H]3O[C@@H]3/C(=N/OC[C@@H](O)COCc3ccco3)[C@@H]1CC2 | 15.6% [at 11.4 µM] (inactive) | – |
| Cc1ccc(C(=O)N(CN2CCCC2=O)c2ccccc2)cc1C | -0.523% (inactive) | – |
| COC(=O)[C@@H]1CC[C@H](C)[C@@H](c2ccc(C)cc2)N1C(=O)c1ccc(/C=N\OC[C@@H](C)[C@H](OCc2ccccc2)C(C)C)cc1 | – | 3.98 µM (active) |
| CCS(=O)(=O)N1CCC[C@H]2CN3CCc4cc(OC)ccc4[C@@H]3C[C@@H]21 | 1.15% (inactive) | – |
| CCOC(=O)N1CCN(S(=O)(=O)Cc2ccccc2)CC1 | -6.68% (inactive) | – |
| CN(C)CCn1c(C(=O)O)cc2ccccc21 | 8.96% (inactive) | – |
| O=C(O)c1ccc(SSc2ccc(C(=O)O)cn2)nc1 | -10.6% [at 11.4 µM] (inactive) | – |
| CC(=O)NC1=NN(c2ccccc2)C(=O)C1 | 22.6% (inactive) | – |
| CC[C@@]12CCCN3CCc4c(n(c5ccccc45)[C@](O)(C(=O)OC)C1)[C@H]32 | – | inactive and 251 nM (active) |
| CCn1c(=O)cc(SCC(=O)N2CCN(C(=O)c3ccco3)CC2)c2ccccc21 | – | inactive |
| Cc1c(NC(=O)Cn2ccc([N+](=O)[O-])n2)c(=O)n(-c2ccccc2)n1C | 23.1% (inactive) | – |
| CCN(/C=N/c1sc2c(c1C#N)CCCCC2)CC | -33.3% (inactive) | – |
| O=[N+]([O-])c1ccc(N/N=C\c2cccn2-c2ccccc2)nc1 | – | 4.47 µM (active) |
| CCCCCC1=C2CNC(Cc3ccccc3)(C(=O)OC)C=C2C(C)C1=O (stereo not given) | – | 12.6 µM (active) |
| COc1ccc(-c2nc3cnc(N4CCOCC4)nc3n(C[C@H]3CCCO3)c2=O)cc1 | 1.59% (inactive) | – |
| Cn1c(=O)c(-c2cc(F)cc(F)c2)nc2cnc(N3CCOCC3)nc21 | -1.51% (inactive) | – |
| O=C(CNCCO)N1CCc2ccccc21 | -26.9% (inactive) | – |
| COc1ccc(C(=O)NC(=S)NC(C)C)cc1Br | -8.27% (inactive) | – |
| Cc1ccc2nc(Nc3nc(-c4ccccc4)cc(=O)[nH]3)nc(C)c2c1 | -24.8% (inactive) | – |
| O=C(/C=C\c1ccccc1)c1ccccc1O | -5.64% [at 11.4 µM] (inactive) | – |
| COc1ccccc1OCCCOc1ccc([N+](=O)[O-])cc1Cl | – | 11.2 µM (active) |
| CSc1ccccc1N1CCN(C(=O)Nc2ccc3c(c2)NC(=O)CO3)CC1 | 7.94% (inactive) | – |
| c1ccc(-c2csc(Nc3nc(N4CCOCC4)nc(N4CCOCC4)n3)n2)cc1 | 12.3% (inactive) | – |

| SMILES | activity, negative = inhibition | AC50 |
| --- | --- | --- |
| N#C/C(=C/N1CCOCC1)c1ccccc1 | -8.97% (inactive) | – |
| CN(C)c1cc(-c2cccc(NS(C)(=O)=O)c2)ncn1 | -1.1% (inactive) | – |
| Nc1c2c(nc3ccccc13)CCCC2 | – | 5.01 µM (active) and inactive |
| c1ccc2c(NC3CC3)nc(-c3ccoc3)nc2c1 | -19.8% (inactive) | – |
| CCOc1ccccc1NC(=O)C1Cc2ccccc2CN1S(C)(=O)=O (stereo not given) | -15.2% (inactive) | – |
| CC(C)N(CCC(=O)c1ccc2ccccc2c1)Cc1ccccc1 | – | 2 µM (active) and inactive |
| CN(C)CC[C@H](c1ccc(Br)cc1)c1ccccn1 | – | 15.8 µM (active) and 25.1 µM (active) |
| COc1cccc(Nc2ncc3nc(C)c(=O)n(CCC#N)c3n2)c1 | -5.84% (inactive) | – |
| Cc1ccc2c(c1)[C@@H]1CN(C)CC[C@@H]1N2S(=O)(=O)c1ccc(F)cc1 | – | 14.1 µM (active) |
| O=C(O)COc1ccc(-c2nccc(-c3cccs3)n2)cc1 | -18.2% (inactive) | – |
| COc1cccc(/C=N\NC(=O)c2cc(OCC(F)(F)F)ccc2OCC(F)(F)F)c1 | 23.1% (inactive) | – |
| Cc1ccc2nc(NC(=O)CSCC(=O)OCC(=O)c3ccc(Br)cc3)sc2c1 | -12.5% (inactive) | – |
| CC1CCCC(C)N1CCNC(=O)Cn1nc(-c2ccccc2)ccc1=O (stereo not given) | – | 22.4 µM (active) |
| O=C(NCc1ccccc1)c1sc(=S)n2c1[nH]c(=O)c1ccccc12 | -20.8% (inactive) | – |
| Cc1ccc(-c2cc(C(=O)NN=C3CCCC3)c3ccccc3n2)cc1 | -21.4% (inactive) | – |
| Cc1cc(C)nc(Nc2n[nH]c(COc3cccc4ccccc34)n2)n1 | -4.39% (inactive) | – |
| COc1ccc(-c2csc(NC(=O)CCn3cnc4ccccc4c3=O)n2)cc1OC | -11.6% (inactive) | – |
| Cc1nc2cnc(N3CCNCC3)nc2n(Cc2ccc(F)cc2)c1=O | -15.6% (inactive) | – |
| O=C1N/C(=C\c2ccc(N3CCOCC3)c(F)c2)C(=O)N1Cc1ccccc1 | 7.66% (inactive) | – |
| O=C(NC1CCCCC1)C12CC3CC(C1)CC(n1cncn1)(C3)C2 | – | 11.2 µM (active) |
| COC(=O)C[C@@H]1O[C@H]1[C@H](C)[C@@H](OC)C(C)C | 5.88% [at 11.4 µM] (inactive) | – |
| CCCOC(=O)c1c(NC(=O)/C=C/c2cnn(C)c2C)sc(C(=O)OCC)c1C | 9.96% (inactive) | – |
| COc1ccc(CNc2nc3nc4c(c(=O)n3[nH]2)CCC4)cc1 | 3.53% (inactive) | – |
| COc1ccc(NC(=O)COc2ccc(CNCCCN3CCOCC3)cc2OC)cc1 | -25.3% (inactive) | – |

| SMILES | activity, negative = inhibition | AC50 |
| --- | --- | --- |
| Cc1cc(C)c(NC(=O)C[C@H](CC(=O)O)c2cccc3ccccc23)c(C(=O)N2CCC3(CCCC3)CC2)c1 | 5.85% (inactive) | – |
| Nc1ccc2c3c(cccc13)C(=O)NC2=O | -2.93% (inactive) | – |
| COCCNc1nc(SCc2ccccc2)nc2sc3c(c12)CCC3 | -18.8% (inactive) | – |
| CCNc1ncc2nc(-c3cn(C)c4ccccc34)c(=O)n(CCC#N)c2n1 | – | 3.98 µM (active) |
| Cc1cnc(CNc2ncncc2-c2ccc(C(=O)N(C)C)cc2)cn1 | 2.19% (inactive) | – |
| CCOc1ccc(N2C(=O)/C(=C/c3cc(OC)c(OC)c(OC)c3)N(CC(=O)OC)C2=S)cc1 | -3.36% (inactive) | – |
| O=C(O)c1ccc(NCc2nc3cc4ccccc4cc3[nH]2)cc1 | 3.49% [at 11.4 µM] (inactive) | – |
| C[C@@H]1CCCC(CC(=O)O)(CC(=O)O)C1 | 0.077% [at 11.4 µM] (inactive) | – |
| O=S(=O)(c1ccccc1)N1CCCC1c1nc2ccccc2s1 (stereo not given) | -27.6% (inactive) | – |
| COc1ccc(NC(=O)C2CCN(C(=O)c3cccs3)CC2)c(OC)c1 | 16.9% (inactive) | – |
| O=C(NNC(=O)C1CCN(S(=O)(=O)c2ccc(Cl)cc2)CC1)c1ccc(Cl)cc1 | -4.04% (inactive) | – |
| CC(=O)NCCNc1ncnc2ccc(-c3ccoc3)cc12 | -3.64% (inactive) | – |
| CC(C)CO/N=C1/C[C@@H](O)[C@@H](O)[C@@H]2[C@@H]3C(=O)N(C[C@@H]4CCCO4)C(=O)[C@H]3CC[C@@H]12 | 17.5% [at 11.4 µM] (inactive) | – |
| COCCn1c(=O)c(C)nc2cnc(Oc3cccc(Cl)c3)nc21 | 5.44% (inactive) | – |
| CCOC(=O)c1cc2sc(C)cc2n1CC(=O)N1CCN(C(=O)c2ccco2)CC1 | -14.6% (inactive) | – |
| COc1ccc(C2=C(C#N)C(=O)OC2)cc1 | -1.14% (inactive) | – |
| CC[C@@]12CCCN3CCc4c(n(c5ccccc45)C(=O)C1)[C@H]32 | – | 20 nM (active) and 251 nM (active) |
| C#CCCCO/N=C1/[C@H]2O[C@@H]2[C@@H](O)[C@H]2[C@H]1CCn1c(=O)n([C@@H](CC)c3ccccc3)c(=O)n12 | -15.4% [at 11.4 µM] (inactive) | – |
| Cc1cccc(CNc2ncnc3ccc(-c4ccoc4)cc23)c1 | – | 10 µM (active) |
| COc1ccc(-n2c(=O)c(-c3cccs3)nc3cnc(N4CCNCC4)nc32)cc1 | -7.8% (inactive) | – |
| O=C1CC(N2CCN(C(c3ccccc3)c3ccccc3)CC2)C(=O)N1Cc1ccc(N2CCCC2=O)cc1 (stereo not given) | -26.1% (inactive) | – |
| O=C(COC(=O)c1cccnc1Nc1cccc(C(F)(F)F)c1)NCc1ccc2c(c1)OCO2 | – | 1.12 µM (active) |
| CC(C)CC(C(=O)NCC1CCCO1)N(C(=O)Cn1nnc(-c2ccc(F)cc2)n1)c1cccc(C(F)(F)F)c1 (stereo not given) | – | 12.6 µM (active) |
